Compound activity from PubChem.
Shown are actives, neighbours in structure and some others; about 18% of the full set was active somewhere.
DT40 TDP1 no CPT: qHTS for Inhibitors of human tyrosyl-DNA phosphodiesterase 1 (TDP1): qHTS in cells in absence of CPT. 420,000 compounds, 15% hits. Potency, µM (doses to about 46.2 µM), inactives show at the top dose activity change, negative = growth inhibition, most hits filed as inhibitors. AID 686978, 2013. DT40 Tdp1-/- hTDP1 cells, no CPT, ATP luminescence, 48 h; note: potency is the fitted concentration of half-maximal effect; % is set by controls: 0 for no effect and ±100 for the full control effect; nearly all actives have a fitted effect of over 55% in size
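Chicken DT40 Tdp1-/- cells stably complemented with human TDP1 were seeded at 400 cells/well with DMSO in place of 20 nM camptothecin. After compound pinning, cells grew at least 48 hr at 37 °C; viability read by CellTiter-Glo luminescence.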
TGFb inhibitor: TGF-b pathway inhibition. HepG2 CAGA-GFP TGF-b/SMAD3 reporter, GFP fluorescence, 18 h; TGF-beta stimulated, 500 pg/mL final. Potency, µM (titrated, usually from 46.1 µM), without a hit: at the top dose activity, negative = inhibition, hits mostly inhibitors. 410,000 compounds, 1.2% hits; note: potency is the fitted concentration of half-maximal effect; % is set by controls: 0 for no effect and ±100 for the full control effect; nearly all actives have a fitted effect of over 65% in size
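HEPG2 CAGA-GFP, 1000 cells/well; 2 h settle, 37 C; cpd via pin tool; TGF-b 500 pg/mL final; 18 h, 37 C; GFP imaging ex488/em500-530; %Activity normalised to -TGF-b and +DMSO controls; CRC fit, curve class.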
IL1B secr inh: inflammasome signaling inhibition, IL-1 beta readout; AID 743279; activity change, % at 57.5 µM; 360,000 compounds, 4.7% hits; THP-1 LPS/ATP IL-1B secretion, AlphaLISA, 16 h; hits give low values; in the data active = activity change below about -50%; inconclusive = mostly about -30% to -49%; note: % is set by controls: 0 for no effect and ±100 for the full control effect
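THP-1 cells pretreated 1 hr with compounds (up to 57.5 uM final), then stimulated with LPS (250 ng/mL final) plus ATP (1.25 mM final); secreted IL-1B measured by AlphaLISA after 16 hr, decreased signal indicating inhibition.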
HepG2 tox: kills HepG2 cells in TGF-b inhibitor counter-screen; HepG2 CAGA-GFP viability, ATP luminescence, 18 h; Potency, µM (top dose mostly 46.1 µM), inactives show at the highest dose activity change, negative = cytotoxicity, hits mostly cytotoxic; 410,000 compounds, 0.76% hits; AID 588856; note: potency is the fitted concentration of half-maximal effect
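CellTiter-Glo luminescence gave cytotoxicity after 18 hours at 37 degrees C. The cells were HepG2 CAGA-GFP in 1% FBS DMEM, stimulated with 500 pg/mL TGF-beta after compound addition. %Activity was normalised to no-cell wells (complete cell-killing) and DMSO (no toxicity), and curves were fitted and classified.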
TDP1 inh: inhibitors of human tyrosyl-DNA phosphodiesterase TDP1 | 350,000 compounds, 0.28% hits | recombinant TDP1, AlphaScreen DNA substrate cleavage | Potency, µM (titrated, usually from 130 µM), without a hit: at the top dose activity change, negative = inhibition, most hits filed as inhibitors; note: potency is the fitted concentration of half-maximal effect; % is set by controls: 0 for no effect and ±100 for the full control effect; nearly all actives have a fitted effect of over 40% in size
Target sequence (Q9NUW8 whole entry, looked up): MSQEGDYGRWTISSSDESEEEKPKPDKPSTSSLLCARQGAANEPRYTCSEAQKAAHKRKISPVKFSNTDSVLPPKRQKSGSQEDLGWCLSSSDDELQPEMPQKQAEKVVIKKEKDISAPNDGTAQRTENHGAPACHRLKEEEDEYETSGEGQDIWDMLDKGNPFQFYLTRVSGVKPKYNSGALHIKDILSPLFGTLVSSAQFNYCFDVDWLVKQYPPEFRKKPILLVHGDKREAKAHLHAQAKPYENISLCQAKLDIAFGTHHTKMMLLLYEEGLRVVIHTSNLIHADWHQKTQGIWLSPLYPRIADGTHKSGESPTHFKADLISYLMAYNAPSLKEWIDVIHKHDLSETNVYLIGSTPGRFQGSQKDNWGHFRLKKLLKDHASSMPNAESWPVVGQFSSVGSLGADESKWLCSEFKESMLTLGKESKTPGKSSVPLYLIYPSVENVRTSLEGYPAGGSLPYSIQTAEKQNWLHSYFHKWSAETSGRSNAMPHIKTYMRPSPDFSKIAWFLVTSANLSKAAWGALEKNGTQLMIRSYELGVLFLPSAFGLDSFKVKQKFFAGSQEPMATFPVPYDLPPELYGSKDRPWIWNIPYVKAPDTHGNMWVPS
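AlphaScreen read-out: signal falls as enzyme removes the 3' tyrosine-FITC from a 5'-biotinylated DNA oligo (15 nM, 5 min, RT). Enzyme was E. coli-made recombinant Tdp1 at 1 nM, exposed to compound for 15 min beforehand; beads 10 ug/ml, 10 min.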
DT40 TDP1 CPT: DT40-hTDP1 cell growth loss with CPT | chicken DT40 Tdp1-/-;hTDP1 cells + 20 nM CPT, ATP luminescence, 48 h | Potency, µM (highest dose often 46.2 µM), for inactives: at the top dose activity change, negative = growth inhibition, usual class: inhibitors | 420,000 compounds, 12% hits | AID 686979; note: potency is the fitted concentration of half-maximal effect; % is set by controls: 0 for no effect and ±100 for the full control effect; nearly all actives have a fitted effect of over 55% in size
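Chicken DT40 Tdp1-/- cells complemented with human TDP1, 400 cells/well, exposed to compounds plus 20 nM camptothecin for at least 48 h at 37 C; viability read as ATP content by CellTiter-Glo luminescence.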
Active calls of the source: *; ? = inconclusive; · = no result shown; [ ] = remark or other dose. Unless noted, calls come from the whole dose curve; as a rule, active = well fitted curve in the direction sought with a large enough effect; inconclusive = small, poorly fitted or top-dose-only effect, or another doubt; inactive = no such curve, though single readings can be large; an effect the other way counts as inactive or inconclusive.

SMILES	DT40 TDP1 no CPT	TGFb inhibitor	IL1B secr inh	HepG2 tox	TDP1 inh	DT40 TDP1 CPT
COc1ccc2c(c1OC)C(=O)OC2N1C(=O)CC[C@H]1C(=O)Nc1ccc2c(c1)OCO2 (some centres not stated)	-1.4%	-8.6%	-18.8	2.3%	·	3.2%
NNC(=O)CSc1c(-c2ccccc2)c2cc(Cl)ccc2[nH]c1=O	?	1.0%	-18.1	-2.8%	·	1.8%
CSc1nc2cc(C)nn2c(-c2ccccc2)c1C#N	-1.3%	-0.6%	3.3	4.1%	0.0%	-1.9%
O=C(CCNC(=O)C1CCN(S(=O)(=O)c2ccccc2)CC1)NCc1ccc(Cl)cc1Cl	?	?	-21.9	-13.6%	4.6%	20.6µM*
Cc1nn(CC(=O)NCc2ccccc2F)c(C)c1[N+](=O)[O-]	?	9.3%	1.6	-0.7%	3.0%	25.5%
CCOc1c(Br)cc(C2CC(=O)Nc3cc4c(cc32)OCO4)cc1OC (configuration not stated)	4.61µM*	?	·	-18.6%	2.5%	2.91µM*
COc1ccc(CN(C(=O)c2ccc(-c3ccccc3)[nH]2)C(C(=O)NC(C)(C)C)c2ccncc2)cc1 (configuration not stated)	?	?	-83.3*	-12.7%	-3.7%	?
CCCCCCN1CCN(C2CN(Cc3cn(Cc4cc(C)cc(C)c4)nn3)S(=O)(=O)C2)CC1 (configuration not stated)	16.4µM*	·	?	·	·	?
COc1ccc(CCN2CCCC(CN(C)Cc3cc(OC)c(OC)c(OC)c3)C2)cc1 (configuration not stated)	16.4µM*	16.5%	-14.0	-32.7%	·	20.6µM*
CCN1CCN(c2ncc3c(n2)CCN(Cc2sccc2C)C3)CC1	23.1µM*	-1.4%	·	-5.6%	6.2%	?
CC1(C)CC(=O)C2=C(C1)OC(N)=C(C#N)C2Cc1ccccc1 (configuration not stated)	-4.4%	14.5%	-1.9	-4.0%	2.8%	-3.9%
Cn1c(=O)n(C)c2cc([N+](=O)[O-])c(N3CCN(C(=O)c4cccc(Cl)c4)CC3)cc21	18.4µM*	?	-5.8	-8.9%	3.0%	?
Cc1cc(C(=O)NCc2ccccc2)c2c(C)nn(-c3cccc(Cl)c3C)c2n1	?	-2.1%	·	-9.2%	1.1%	?
COc1ccc(CNC(=O)C2CCC(CNc3c(N4CCC(C)CC4)c(=O)c3=O)CC2)cc1 (configuration not stated)	16.8%	2.3%	-1.6	1.6%	5.2%	-16.6%
O=C(Nc1ccccc1Cl)c1ccc2nc(N3CCOCC3)sc2c1	-23.6%	1.4%	-24.2	-4.3%	·	?
Cc1cccc(C)c1NC(=O)C(c1ccccc1)N1CCN(c2ccc(C(F)(F)F)cn2)CC1 (configuration not stated)	?	-25.3%	0.0	-9.5%	·	23.1µM*
COCC(C)n1c(C)cc(C(=O)COC(=O)c2c(C)nn(-c3ccccc3)c2C)c1C (configuration not stated)	?	-9.3%	-56.2*	-2.6%	5.8%	?
Cc1cccc2c(=O)cc(CSc3ccccc3NC(=O)C(C)(C)C)[nH]c12	-4.5%	-19.2%	·	-29.0%	2.7%	-15.9%
COc1ccc2c(c1)c1c(c(=O)n(Cc3ccccc3)c(=O)n1CC(=O)Nc1c(C)cccc1C)n2C	-0.6%	10.2%	·	7.1%	2.8%	0.5%
CN(C)CCNc1ccc(CO)c2oc3ccc(O)cc3c(=O)c12	0.651µM*	?	-98.5*	-27.2%	·	0.13µM*
CCOc1ccc(-n2nc3ccc(NC(=O)COc4ccccc4C)cc3n2)cc1	18.4µM*	2.4%	·	-16.5%	0.4%[12.3 µM]	?
COc1ccc(NC(=O)N2CCC(C(=O)c3ccc4c(c3)OCCO4)CC2)cc1	?	0.6%	-14.3	-5.5%	8.4%	-20.4%
N#Cc1c(N)oc(-c2ccc3c(c2)OCO3)c1-c1ccc2c(c1)OCO2	-6.7%	-12.6%	-61.0*	-9.0%	5.1%	0.0%
